We go through eight compounds from PubChem BioAssay (NCI).

This is part of a sample that, as a whole, favours compounds with a hit. Of some 83,000 tested, about 20% had one in any assay.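 Negative percent growth values reflect cell death: -40 means 40% of the cells present at the start died, and -100 means all died.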 A number with no mark means an inactive call. The source made the active and inactive calls. The calls were made as follows: active = growth percent below 10; inactive = the rest.

Some test systems named below: NCI-H23 lung; NCI-H226 lung; NCI-H322M lung; HOP-62 NSCLC; NCI-H460 lung; HOP-92 NSCLC; NCI-H522 lung; A549/ATCC NSCLC; 786-0 renal; COLO 205 colon; DU-145 prostate; K-562 leukemia; MALME-3M melanoma; MDA-MB-231 breast; RXF 393 renal; SF-268 CNS; SF-295 CNS; SF-539 CNS; UACC-257 melanoma; M14 melanoma.
What all share (assay): NCI-60 one-dose screen, 48 h (100 = growth as untreated, 0 = no growth, -100 = all killed)
Conditions in all cases: 10 µM unless noted

In the case of `Cc1cn([C@]2(CF)O[C@H](CO)C2C)c(=O)[nH]c1=O` (stereo not given in full), the growth with NCI-H23 lung is 111%; in the assay on NCI-H226 lung, 111%; in the assay with NCI-H322M lung, 108%; in the assay on HOP-62 NSCLC, 62.8%; with NCI-H460 lung, 125%; in the assay on HOP-92 NSCLC, 107%. In addition, the growth is 87.1% with NCI-H522 lung; 109% in the assay with A549/ATCC NSCLC; 101% in the assay with 786-0 renal; 108% in the assay with COLO 205 colon; 124% in the assay on DU-145 prostate; 104% with K-562 leukemia. Moreover, the growth with MALME-3M melanoma is 113%; in the assay on MDA-MB-231 breast it was 116%; with RXF 393 renal, 101%; in the assay on SF-268 CNS, 112%; with SF-295 CNS, 121%; with SF-539 CNS, 110%. Further, the growth with UACC-257 melanoma was 103%; in the assay with M14 melanoma, 118%.

As to `Cc1cc(O[C@@H]2O[C@@H](C)[C@H](O)[C@@H](O)[C@H]2O)c2c3c(c(O[C@@H]4O[C@@H](C)[C@H](O)[C@@H](O)[C@H]4O)cc2c1)C(=O)c1c(O)cccc1C3=O`, the growth in the assay on NCI-H23 lung is 95.4%; in the assay with NCI-H226 lung it was 52.1%; in the assay on NCI-H322M lung it was 95.4%; with HOP-62 NSCLC it was 77.4%; in the assay with NCI-H460 lung, 84.8%; with HOP-92 NSCLC, 76.1%. For the same compound, the growth with NCI-H522 lung is 64.8%; in the assay with A549/ATCC NSCLC, 76.8%; with 786-0 renal it was 24.4%; in the assay on COLO 205 colon it was 94.5%; with DU-145 prostate, 98%; in the assay on K-562 leukemia, 79.6%. The growth is 107% in the assay on MALME-3M melanoma; 86.3% in the assay on MDA-MB-231 breast; 29.6% in the assay with RXF 393 renal; 56.3% with SF-268 CNS; 79% in the assay with SF-295 CNS; 92.5% with SF-539 CNS. In addition, the growth with UACC-257 melanoma was 87.2%; in the assay on M14 melanoma, 82.6%.

For the compound `O=C1/C(=C/c2cccc3cnccc23)Cc2cc(F)ccc21`, the growth in the assay with NCI-H23 lung is 87.7%; in the assay on NCI-H226 lung, 73.8%; in the assay on NCI-H322M lung, 93.9%; with HOP-62 NSCLC it was 65.1%; with NCI-H460 lung it was 95.9%; in the assay with HOP-92 NSCLC, 75.3%. In addition, the growth in the assay on NCI-H522 lung is 78.4%; in the assay with A549/ATCC NSCLC, 98.7%; in the assay on 786-0 renal, 97.4%; with COLO 205 colon, 81.8%; with DU-145 prostate, 104%; in the assay with K-562 leukemia, 96.1%. Also, the growth in the assay with MALME-3M melanoma is 97.9%; with MDA-MB-231 breast, 93.4%; in the assay with RXF 393 renal, 112%; in the assay with SF-268 CNS, 98.8%; with SF-295 CNS it was 88.4%; with SF-539 CNS, 94.1%. Further, the growth with UACC-257 melanoma was 113%; with M14 melanoma, 87.7%.

Regarding `C/C(=N\N=C1/SCC(=O)N1c1ccccc1)c1ccco1`, the growth was 99.4% in the assay with NCI-H23 lung; 124% with NCI-H226 lung; 89.8% with NCI-H322M lung; 137% in the assay with HOP-62 NSCLC; 123% in the assay on NCI-H460 lung; 63.3% in the assay with HOP-92 NSCLC. For the same compound, the growth with NCI-H522 lung was 75.4%; with A549/ATCC NSCLC, 114%; in the assay on 786-0 renal it was 52%; in the assay with COLO 205 colon it was 130%; in the assay on DU-145 prostate, 119%; with K-562 leukemia it was 96.4%. Moreover, the growth was 82.1% in the assay with MALME-3M melanoma; 93.2% with MDA-MB-231 breast; 112% in the assay with RXF 393 renal; 91.6% with SF-268 CNS; 98.3% in the assay on SF-295 CNS; 118% in the assay with SF-539 CNS. Moreover, the growth in the assay with UACC-257 melanoma was 118%; in the assay on M14 melanoma, 176%.

Turning to `C=C(C)[C@@H]1C/C=C(\COC(=O)[C@H](OC(C)=O)C(NC(=O)c2ccccc2)c2ccccc2)CC[C@H]2O[C@]2(C)CC/C=C(\C)CC1` (stereo not given in full), the growth in the assay on NCI-H23 lung is 73.7% [5 µM]; in the assay on NCI-H226 lung, 81% [5 µM]; with NCI-H322M lung, 71.6% [5 µM]; in the assay on HOP-62 NSCLC it was 75.3% [5 µM]; in the assay with NCI-H460 lung, 64.2% [5 µM]; in the assay with HOP-92 NSCLC, 13.3% [5 µM]. Further, the growth in the assay with NCI-H522 lung was 57.3% [5 µM]; in the assay on A549/ATCC NSCLC, 73.1% [5 µM]; in the assay on 786-0 renal, 65.7% [5 µM]; with COLO 205 colon, 92% [5 µM]; with DU-145 prostate, 86.6% [5 µM]; in the assay on K-562 leukemia it was 14.7% [5 µM]. Moreover, the growth in the assay on MALME-3M melanoma is 86.3% [5 µM]; in the assay on MDA-MB-231 breast, 65.2% [5 µM]; with RXF 393 renal, 107% [5 µM]; in the assay on SF-268 CNS, 78.9% [5 µM]; in the assay on SF-295 CNS it was 73.7% [5 µM]; in the assay with SF-539 CNS, 81.1% [5 µM]. Besides, the figures for the growth in the assay on UACC-257 melanoma and in the assay on M14 melanoma were 97.5% [5 µM] and 34.3% [5 µM], respectively.

In the case of `O=[N+]([O-])c1ccccc1NC1c2ccccc2Oc2ccccc21`, the growth with NCI-H23 lung was 79.1%; with NCI-H226 lung it was 78%; in the assay on NCI-H322M lung it was 74.6%; in the assay on HOP-62 NSCLC it was 70%; with NCI-H460 lung, 15.1%; with HOP-92 NSCLC it was 48.4%. Also, the growth in the assay with NCI-H522 lung is 26.3%; with A549/ATCC NSCLC it was 44.9%; with 786-0 renal, 94.5%; in the assay with COLO 205 colon it was 69.3%; with DU-145 prostate it was 58.3%; in the assay on K-562 leukemia, 11.2%. Besides, the growth was 48.4% with MALME-3M melanoma; 71.7% in the assay on MDA-MB-231 breast; 81.1% with RXF 393 renal; 41.2% with SF-268 CNS; 23.6% in the assay with SF-295 CNS; 58.2% in the assay on SF-539 CNS. Further, the growth was 74.2% in the assay on UACC-257 melanoma and 36.6% in the assay on M14 melanoma.

Regarding `c1nc(SC2=NCCN2)c2[nH]cnc2n1`, the growth is 46.2% with NCI-H23 lung; 46.9% with NCI-H226 lung; 36.3% in the assay on NCI-H322M lung; 23.2% in the assay on HOP-62 NSCLC; 66.5% in the assay on NCI-H460 lung; 36.2% in the assay with HOP-92 NSCLC. Moreover, the growth is 25% in the assay with NCI-H522 lung; 82.9% with A549/ATCC NSCLC; 22.7% in the assay on 786-0 renal; 56.8% in the assay with COLO 205 colon; 37.3% in the assay with DU-145 prostate; 14.3% with K-562 leukemia. The growth in the assay with MALME-3M melanoma is 47.3%; with MDA-MB-231 breast it was 37.7%; in the assay on RXF 393 renal, 59.7%; with SF-268 CNS, 46.5%; in the assay on SF-295 CNS it was 29.1%; in the assay with SF-539 CNS it was 24.3%. For the same compound, the growth in the assay on UACC-257 melanoma was 66.8%; in the assay with M14 melanoma it was 14.7%.

With `Cn1c(I)c(C#C[Si](C)(C)C)c(=O)[nH]c1=O`, the growth was 17.9% in the assay on NCI-H23 lung; 78.9% in the assay on NCI-H226 lung; 115% with NCI-H322M lung; 76.4% with HOP-62 NSCLC; 104% in the assay on NCI-H460 lung; -82.8% (active) with HOP-92 NSCLC. Besides, the growth is -58.7% (active) with NCI-H522 lung; 86.3% in the assay with A549/ATCC NSCLC; -10.8% (active) with 786-0 renal; -59% (active) in the assay with COLO 205 colon; 64.3% in the assay on DU-145 prostate; -71.3% (active) with K-562 leukemia. Besides, the growth with MALME-3M melanoma was -65.9% (active); in the assay with MDA-MB-231 breast it was 9.45% (active); in the assay with RXF 393 renal, -86.3% (active); with SF-268 CNS, -8.38% (active); in the assay with SF-295 CNS it was 96.2%; in the assay with SF-539 CNS, 96.7%. Further, the growth in the assay with UACC-257 melanoma is -36.5% (active); with M14 melanoma, -50.1% (active).
